Records with an inconclusive call do not appear. A number with no mark means an inactive call. Activity calls are given as the source filed them. The call rests on the fitted dose curve; in most records, active means well fitted activation curve with a large enough effect; inconclusive means small, poorly fitted or top-dose-only effect; inactive means no such curve, though single readings can be large or run the other way.
Test: Confirmation Concentration-Response Assay for Enhancers of SMN2 Splice Variant Expression for Further Probe SAR
Details: HEK293 SMN2 exon7-luciferase splicing reporter, luminescence, 30-36 h; series mostly up to 46.1 µM; activity, positive = activation: at the top concentration
Description: NIH Chemical Genomics Center [NCGC] NIH Molecular Libraries Probe Production centers Network [MLPCN] MLPCN Grant: R03 MH084179-01 Assay Submitter (PI): Elliot Androphy NCGC Assay Overview: Spinal muscular atrophy (SMA) is caused by insufficient levels of the survival motor neuron protein SMN. The SMN locus on chromosome 5q13 contains two inverted copies of SMN called SMN1 and SMN2 which are 99% identical at the amino acid level. SMN1 is a fully functional protein and SMN2 skips exon 7 90% of the time. Skipping of exon 7 produces non-functional protein product. 10% of the SMN2 protein includes exon 7 and is fully functional. In the SMA disease state, mutations in the SMN1 locus are the cause of the disease state. Because only 10% of SMN2 is of the fully functional form, it is not sufficient to overcome the deficiency produced by the loss of the SMN1 product. A therapy that either increase the amount of SMN2 product made or to increase the inclusion of exon 7 has been proposed for the treatment of SMA. We have designed an assay to identify small molecules that can increase the amount of functional SMN2 product by appending a luciferase reporter gene after the native SMN2 gene, such that inclusion of exon 7 in the expressed product places the luciferase sequence in frame, thus generating functional luciferase enzyme.
NCGC Assay Protocol Summary: This screen utilizes a luciferase reporter gene assay, combining the promoter with the major portion of the native SMN2 cDNA (exons 1 -7, intron 8 , exon 8 fused to luciferase) stably expressed in HEK293 cells. Compounds that increase luciferase signal presumably enhance expression of the functional SMN2 splice variant. Passaging media contained DMEM w/ glutamax (+phenol red) 10% FCS, 1x pen/strep, 200 ug/ml hygro, 1x sodium pyruvate. Assay media contained DMEM w/ glutamax (-phenol red) 10% FCS, 1x pen strep, 1x pyruvate Sequence, Parameter, Value, Description (1) Cells, 5 uL, 2000 cells/well, 1536 TC treated White solid bottom plate (2) Time, 10-12 hours, 37C 5% CO2 (3) Compound, 23 nl, MLSMR Library (4) Control Compound, 23 nL, Sodium butyrate st 4.5mM (final) conc (5) Time, 30-36 hours, 37C 5% CO2 (6) Reagent, 3 ul, One Glo (TM) from Promega (7) Time, 5-15 minutes, Room temp (8) Detector, Viewlux: luminescent read, 60 second integration, high speed 2x binning Keywords: Spinal muscular atrophy, SMA, SMN2, high throughput screening, MLSMR, MLPCN, NIH Roadmap, qHTS and NCGC

Which Potency does the source give for `NC(=O)C1CCN(c2ncc(-c3cccc(N4CCCCC4)c3)s2)CC1` here?
The Potency was 1.09 µM (active).

For `NC(=O)C1CCN(c2cc(-c3ccc4c(c3)OCCCO4)ncn2)CC1`, which Potency is on record?
The Potency was 6.14 µM (active).

Which “activity, positive = activation” value does the source give for `O=S(=O)(c1ccccc1)N1CCN(c2nc(-c3ccc(Br)cc3)cs2)CC1` here?
The value was 7.14%.

For `NC(=O)C1CCN(c2nc(-c3ccc(N)cc3)cs2)CC1`, which “activity, positive = activation” value is on record?
Its value is 4.35%.

For `O=C(Nc1ccccc1)C1CCN(c2nc(-c3ccc(Br)cc3)cs2)CC1`, which Potency is on record?
The Potency was 1.54 µM (active).

Source: PubChem BioAssay AID488832 (National Center for Advancing Translational Sciences (NCATS), 2010)
